The nature of experiment [1]: antimalarial activity against Dd2 strain (AID 2302;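 active means growth inhibition above 50% at the single 2 µM test dose, taken to imply half-maximal potency below 2 µM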;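 further: 0% = DMSO untreated growth and 100% = chloroquine plus artemisinin killed control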). As to conditions: P. falciparum Dd2 in RBCs, LDH growth readout, 72 h; at 2 µM; active compounds read high.
A short description of experiment [2]: HepG2 cytotoxicity, primary screen, cytotoxicity control for P. falciparum antimalarial project, cell-based, ATP luminescence (AID 2303;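 active means inhibition above 50%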;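 further: 0% = DMSO wells and 100% = digitonin-killed cells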). As to conditions: HepG2 viability, 24-48 h, at 10 µM, active compounds read high.
Experiment [3] addresses L-lactate dehydrogenase (Plasmodium falciparum (isolate CDC / Honduras)) (UniProt Q27743). In words: PfLDH activity inhibition – cell lysate, 3D7 strain, counter-screen for P. falciparum growth inhibition project (AID 2304).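 Further: 0% = vehicle and 100% = reference inhibitor.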 The conditions noted are these: P. falciparum 3D7 crude extract, LDH APAD/NBT absorbance; at 2 µM; active compounds read high.
Experiment [4] in a line: inhibition of 3D7 malaria parasite growth – strain 3D7 (AID 2306).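 Further: 0% = DMSO wells and 100% = chloroquine plus artemisinin control wells.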 The conditions noted are these: P. falciparum 3D7 erythrocytic growth, LDH absorbance, 72 h; at 2 µM; active compounds read high.
For experiment [5], the target named is Calcium-dependent protein kinase 1 (Plasmodium falciparum (isolate 3D7)) (UniProt P62344). In words: PfCDPK1 kinase inhibitors, biochemical, TCAMS library (AID 1159585; cut-off not given, nearly all actives have IC50 up to about 0.98 µM;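 further: inhibitors leave more ATP so luminescence rises with inhibition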). As to conditions: recombinant PfCDPK1, Kinase-Glo ATP depletion luminescence.
Calcium-dependent protein kinase 1 (Plasmodium falciparum (isolate 3D7)), sequence (P62344 whole entry, looked up): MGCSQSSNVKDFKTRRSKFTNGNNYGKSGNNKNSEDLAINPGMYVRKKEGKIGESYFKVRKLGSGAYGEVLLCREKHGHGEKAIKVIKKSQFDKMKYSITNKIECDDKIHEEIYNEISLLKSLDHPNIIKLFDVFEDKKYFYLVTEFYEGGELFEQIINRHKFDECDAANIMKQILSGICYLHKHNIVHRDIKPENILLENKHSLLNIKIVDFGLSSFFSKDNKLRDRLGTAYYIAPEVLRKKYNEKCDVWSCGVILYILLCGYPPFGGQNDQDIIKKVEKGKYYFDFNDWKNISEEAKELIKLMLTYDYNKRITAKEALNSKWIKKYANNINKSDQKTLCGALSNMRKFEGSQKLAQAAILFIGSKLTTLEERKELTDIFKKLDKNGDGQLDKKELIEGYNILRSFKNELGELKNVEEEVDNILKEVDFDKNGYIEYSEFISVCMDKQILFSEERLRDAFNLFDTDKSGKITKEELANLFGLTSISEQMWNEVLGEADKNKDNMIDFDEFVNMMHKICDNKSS
Experiment [6] has as its target Plasmodium falciparum protein kinase 6 (PK6, PF3D7_1337100) (UniProt Q8IDW1). In words: PfPK6 kinase inhibitors, biochemical, TCAMS library (AID 1159586). The conditions noted are these: recombinant PfPK6, Kinase-Glo ATP depletion luminescence.
Experiment [7] addresses Protein kinase 7 (PK7), Plasmodium falciparum 3D7 (PF3D7_0213400) (UniProt Q7YTF7). The experiment in a line: inhibition of Plasmodium PK7 catalytic activity – biochemical, TCAMS antimalarial set, Kinase-Glo luminescence (AID 1159587). As to conditions: recombinant PfPK7, Kinase-Glo ATP depletion luminescence.
Experiment [8] addresses Calcium-dependent protein kinase 4 (Plasmodium falciparum (isolate 3D7)) (UniProt Q8IBS5). In words: PfCDPK4 kinase inhibitors, biochemical, TCAMS library (AID 1159588; cut-off not given, nearly all actives have IC50 up to about 0.91 µM). The conditions noted are these: recombinant PfCDPK4, Kinase-Glo ATP depletion luminescence.

The structures appear in SMILES notation. A number with no mark means an inactive call. For some assays here: Potency and affinity values are given separately. Activity calls are given as the source filed them. Unless noted, how the calls were made is not given here.

Calcium-dependent protein kinase 4 (Plasmodium falciparum (isolate 3D7)), sequence (Q8IBS5 whole entry, looked up): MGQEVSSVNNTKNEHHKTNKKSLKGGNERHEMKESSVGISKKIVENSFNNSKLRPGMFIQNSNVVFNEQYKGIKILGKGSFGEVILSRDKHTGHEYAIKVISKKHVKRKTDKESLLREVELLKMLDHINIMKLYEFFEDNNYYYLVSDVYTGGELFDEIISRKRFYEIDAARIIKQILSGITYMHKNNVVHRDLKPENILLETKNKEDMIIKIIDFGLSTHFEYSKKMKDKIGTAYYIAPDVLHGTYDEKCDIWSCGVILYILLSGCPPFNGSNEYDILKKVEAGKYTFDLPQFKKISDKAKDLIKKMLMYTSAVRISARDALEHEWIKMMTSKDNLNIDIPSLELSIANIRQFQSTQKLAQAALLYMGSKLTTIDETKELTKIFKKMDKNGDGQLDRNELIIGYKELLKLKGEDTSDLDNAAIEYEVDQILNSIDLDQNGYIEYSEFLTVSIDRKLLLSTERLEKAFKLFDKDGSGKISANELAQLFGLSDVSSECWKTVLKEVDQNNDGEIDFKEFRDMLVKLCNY
L-lactate dehydrogenase (Plasmodium falciparum (isolate CDC / Honduras)), sequence (Q27743 whole entry, looked up): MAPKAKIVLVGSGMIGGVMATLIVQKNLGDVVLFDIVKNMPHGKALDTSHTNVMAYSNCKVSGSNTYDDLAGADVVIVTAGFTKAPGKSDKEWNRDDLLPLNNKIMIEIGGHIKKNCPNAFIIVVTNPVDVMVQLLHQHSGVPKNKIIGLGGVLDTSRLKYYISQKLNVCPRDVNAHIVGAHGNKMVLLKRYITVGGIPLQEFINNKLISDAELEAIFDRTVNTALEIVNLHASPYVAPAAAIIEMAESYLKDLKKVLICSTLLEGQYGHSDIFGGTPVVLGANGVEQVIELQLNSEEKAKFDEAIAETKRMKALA
Plasmodium falciparum protein kinase 6 (PK6, PF3D7_1337100), sequence (Q8IDW1 1-305): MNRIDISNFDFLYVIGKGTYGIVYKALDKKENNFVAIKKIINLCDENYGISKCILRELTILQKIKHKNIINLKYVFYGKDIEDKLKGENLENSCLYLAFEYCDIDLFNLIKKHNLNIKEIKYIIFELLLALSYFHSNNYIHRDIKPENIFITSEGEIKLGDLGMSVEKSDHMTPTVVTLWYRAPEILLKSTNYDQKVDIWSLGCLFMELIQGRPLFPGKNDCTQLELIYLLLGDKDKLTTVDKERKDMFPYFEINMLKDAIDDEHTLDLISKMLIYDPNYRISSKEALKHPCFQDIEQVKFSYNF
Protein kinase 7 (PK7), Plasmodium falciparum 3D7 (PF3D7_0213400), sequence (Q7YTF7 1-343): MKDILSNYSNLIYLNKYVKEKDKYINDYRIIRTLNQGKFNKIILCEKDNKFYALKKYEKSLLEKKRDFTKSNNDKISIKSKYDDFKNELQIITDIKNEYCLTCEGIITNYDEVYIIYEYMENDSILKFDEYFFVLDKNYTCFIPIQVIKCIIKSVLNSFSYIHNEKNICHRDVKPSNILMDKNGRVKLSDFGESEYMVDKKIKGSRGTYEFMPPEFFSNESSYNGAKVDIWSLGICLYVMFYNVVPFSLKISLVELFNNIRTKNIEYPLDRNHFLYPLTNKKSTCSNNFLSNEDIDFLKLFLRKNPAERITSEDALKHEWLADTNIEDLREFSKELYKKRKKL

For the molecule `Cc1cc(N2CCCC2)nc(Nc2ccc(NC(=O)c3cccc(F)c3)cc2)n1`, the growth inhibition in experiment [1] was 28%; in experiment [4], 97% (active). The inhibition in experiment [2] was 39%; in experiment [3], -3%. Also, the outcome in experiment [5], in experiment [6], in experiment [7] and in experiment [8] was inactive.
For `CN(C)CCCNCCS(=O)(=O)c1cccc(Nc2ccc(-c3cccc(N(C)C)c3)cn2)c1`, the figures for the growth inhibition in experiment [1] and in experiment [4] were -3% and 98% (active), respectively. Moreover, the inhibition is 19% in experiment [2] and -2% in experiment [3]. Moreover, the outcome in experiment [5], in experiment [6], in experiment [7] and in experiment [8] was inactive.
Consider `CCCC(=O)NC(NC(=S)Nc1ccc([N+](=O)[O-])cc1)C(Cl)(Cl)Cl` (configuration not stated), for which the results for the growth inhibition in experiment [1] and in experiment [4] were 14% and 93% (active), respectively. In addition, the inhibition in experiment [2] was 10%; in experiment [3], 4%. Also, the result in experiment [5], in experiment [6], in experiment [7] and in experiment [8] was inactive.
With `COc1ccc2nccc([C@@H](O)CN3CCC(NCCc4c[nH]c5ccccc45)CC3)c2c1`, the growth inhibition in experiment [1] was 77% (active); in experiment [4], 98% (active). Besides, the inhibition in experiment [2] is 0%; in experiment [3] it was -7%. Besides, the outcome in experiment [5], in experiment [6], in experiment [7] and in experiment [8] was inactive.
Regarding `Cn1nccc1C(=O)NCCNCc1cccc(-c2ccc(-c3nc4ccc(C(F)(F)F)cc4[nH]3)cc2)c1`, the growth inhibition is 98% (active) in experiment [1] and 102% (active) in experiment [4]. Also, the inhibition in experiment [2] is 51% (active); in experiment [3], -1%. For the same molecule, the result in experiment [5], in experiment [6], in experiment [7] and in experiment [8] was inactive.
Consider `O=C(NCCCCN1CCC(c2ccc3c(c2OCc2ccncc2)CCCC3)CC1)c1ccc(-c2ccc(C(F)(F)F)cc2)cc1`, for which the figures for the growth inhibition in experiment [1] and in experiment [4] were 92% (active) and 101% (active), respectively. For the same molecule, the inhibition in experiment [2] was 96% (active); in experiment [3] it was 3%. In addition, the result in experiment [5], in experiment [6], in experiment [7] and in experiment [8] was inactive.
On to `COc1ccc(CC(=O)Nc2ccc(Nc3nc(C)cc(N4CCCC4)n3)cc2)cc1`, for which the growth inhibition is 65% (active) in experiment [1] and 101% (active) in experiment [4]. The inhibition in experiment [2] was 56% (active); in experiment [3], -1%. Moreover, the outcome in experiment [5], in experiment [6], in experiment [7] and in experiment [8] was inactive.
As for `O=C(N[C@H]1CCN(Cc2ccc(OC3CCN(Cc4ccccc4)CC3)c(Cl)c2)C1)c1ccc(Cl)c(Cl)c1`, the growth inhibition is 11% in experiment [1] and 99% (active) in experiment [4]. In addition, the results for the inhibition in experiment [2] and in experiment [3] were 59% (active) and 0%, respectively. The result in experiment [5], in experiment [6], in experiment [7] and in experiment [8] was inactive.
With `C[C@H](NCCC1CCC(NC(=O)N[C@H](C)C(O)(c2ccccc2)c2ccccc2)CC1)c1cccc2ccccc12` (some centres not stated), the growth inhibition was 58% (active) in experiment [1] and 86% (active) in experiment [4]. Besides, the inhibition in experiment [2] is 43%; in experiment [3] it was -2%. The outcome in experiment [5], in experiment [6], in experiment [7] and in experiment [8] was inactive.
Turning to `Cc1cc(NCC2CCN(CC3CCCCC3)C2)nc(Nc2ccc(Cl)cc2)n1` (configuration not stated), the growth inhibition in experiment [1] was 74% (active); in experiment [4] it was 101% (active). Moreover, the inhibition is 2% in experiment [2] and -3% in experiment [3]. Further, the outcome in experiment [5], in experiment [6], in experiment [7] and in experiment [8] was inactive.
Turning to `O=C(C=Cc1ccc(Cl)c(Cl)c1)NCCCCCN1CCC(CCNC(=O)c2sc3ccccc3c2Cl)CC1`, the growth inhibition in experiment [1] was 6%; in experiment [4], 88% (active). Also, the inhibition in experiment [2] was 27%; in experiment [3], -5%. Besides, the result in experiment [5], in experiment [6], in experiment [7] and in experiment [8] was inactive.
With `Cc1ccc(-n2cc(CNCCCn3ccnc3)c(-c3cccc(C)c3)n2)cc1`, the growth inhibition in experiment [1] is 36%; in experiment [4] it was 99% (active). Further, the inhibition was 9% in experiment [2] and -2% in experiment [3]. Moreover, the result in experiment [5], in experiment [6], in experiment [7] and in experiment [8] was inactive.
As to `Cc1cc(N2CCOCC2)nc2ccc(NC(=O)c3cccc([N+](=O)[O-])c3)cc12`, the figures for the growth inhibition in experiment [1] and in experiment [4] were 37% and 97% (active), respectively. Moreover, the inhibition in experiment [2] and in experiment [3] was 0% in each case. Further, the outcome in experiment [5], in experiment [6], in experiment [7] and in experiment [8] was inactive.
Turning to `Cc1ccc(NC(=O)C2CCC2)cc1-c1ccc(C(=O)NCC2CC2)cc1`, the growth inhibition in experiment [1] was 3%; in experiment [4] it was 98% (active). Further, the inhibition in experiment [2] is 13%; in experiment [3], 3%. Besides, the outcome in experiment [5], in experiment [6], in experiment [7] and in experiment [8] was inactive.
As to `Fc1ccc2nc(-c3cccc(-c4ccc(CNCC5CCCO5)cc4)c3)[nH]c2c1` (configuration not stated), the results for the growth inhibition in experiment [1] and in experiment [4] were 98% (active) and 101% (active), respectively. Further, the inhibition in experiment [2] is 36%; in experiment [3], 0%. For the same molecule, the result in experiment [5], in experiment [6], in experiment [7] and in experiment [8] was inactive.
`O=C(/C=C/c1ccc(Cl)c(Cl)c1)NCCCCCN1CCC(NC(=O)Nc2ccc(OC(F)F)cc2)CC1`: the growth inhibition in experiment [1] was 18%; in experiment [4], 101% (active). The inhibition in experiment [2] was 33%; in experiment [3], 6%. In addition, the outcome in experiment [5], in experiment [6], in experiment [7] and in experiment [8] was inactive.
Take `COc1cc(-c2nc(-c3ccccc3)c(-c3ccccc3)[nH]2)ccc1OCCN(C)C`: the values for the growth inhibition in experiment [1] and in experiment [4] were 100% (active) and 101% (active), respectively. The results for the inhibition in experiment [2] and in experiment [3] were -8% and 5%, respectively. In addition, the result in experiment [5], in experiment [6], in experiment [7] and in experiment [8] was inactive.
In the case of `Oc1ccc2c(CNCCc3ccccc3)c(O)ccc2c1CNCCc1ccccc1`, the growth inhibition is 100% (active) in experiment [1] and 99% (active) in experiment [4]. For the same molecule, the inhibition was 24% in experiment [2] and -8% in experiment [3]. Further, the result in experiment [5], in experiment [6], in experiment [7] and in experiment [8] was inactive.
As to `Cc1cccc(Nc2nc(N)c3ccccc3n2)c1`, the values for the growth inhibition in experiment [1] and in experiment [4] were 49% and 99% (active), respectively. Also, the results for the inhibition in experiment [2] and in experiment [3] were 1% and 3%, respectively. In addition, the result in experiment [5], in experiment [6], in experiment [7] and in experiment [8] was inactive.

Values taken from PubChem BioAssay.
